Laboratory results reported in the supplement of paper PMC6522484.
± gives the standard deviation of the averaged measurements.

tested on: SW480; assay: TCF/Wnt firefly luciferase reporter signal relative to plate median (fraction of plate median); higher = higher Wnt reporter signal; conditions: 5 µM; treatment time 24 h; reporter: 7TFP
Procedure, shortened: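 Per-well firefly luciferase or CellTiterGlo luminescence, normalised to the plate median, is what is reported. It was measured in colorectal cancer cells with stable lentiviral TCF/Wnt firefly luciferase reporters after a 24 h treatment with library compounds at a final 5 µM. The mean of two independent replicates is given.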

Row | SMILES | TCF/Wnt firefly luciferase reporter signal
1 | O=c1cc(-c2ccccc2)oc2cccc(O)c12 | 1.03
2 | C[C@]12CCC(=O)C=C1C=C[C@@H]1[C@@H]2CC[C@@]2(C)[C@H]1CC[C@@]21CCC(=O)O1 | 1.025 ± 0.0071
3 | CCc1cnn2c(NCc3ccc[n+]([O-])c3)cc(N3CCCC[C@H]3CCO)nc12 [Dinaciclib] | 0.789 ± 0.035
4 | O=C(/C=C/c1ccc(O)c(O)c1)OCCc1ccccc1 | 0.9925 ± 0.0078
5 | O=C(Cn1ccnc1[N+](=O)[O-])NCCO | 1.02 ± 0.038
6 | O=C(O)c1cc(O)c(O)c(O)c1 | 1.03 ± 0.17
7 | Cc1cc(O)c(C=O)c2c1C(=O)Oc1c(COC(=O)/C=C/C(=O)O)c(O)c(C(=O)O)c(C)c1O2 | 0.939 ± 0.12
8 | CC(C)c1c(O)ccc2c1CCC1[C@@](C)(C=O)CCC[C@]21C (stereo not given in full) | 1.08 ± 0.028
9 | CC(=O)OC(C)(C)[C@@H]1Cc2cc3ccc(=O)oc3cc2O1 | 0.944 ± 0.077
10 | CCOC(=O)[C@H](CCc1ccccc1)N[C@@H](C)C(=O)N1Cc2ccccc2C[C@H]1C(=O)O | 0.876 ± 0.0057
11 | COc1cc(/C=C/C(=O)O)cc(OC)c1OC | 0.972 ± 0.0028
12 | CC(=O)OC1CCC2(O)CC1(C)CCC1C2CC1(C)C (stereo not given) | 0.933 ± 0.057
13 | C[C@@H]1CC[C@@]2(OC1)O[C@H]1C[C@H]3[C@@H]4CC[C@H]5C[C@@H](O)CC[C@]5(C)[C@H]4CC[C@]3(C)[C@H]1[C@@H]2C | 0.931 ± 0.037
14 | CC(=O)OCC(=O)[C@@]1(O)CC[C@H]2[C@@H]3CCC4=CC(=O)CC[C@]4(C)[C@@]3(F)[C@@H](O)C[C@@]21C | 1.07 ± 0.11
15 | COc1ccc2c3c1O[C@H]1C[C@@H](O)C=C[C@@]31CCN(C)C2 | 1.05
16 | CCCCC(=O)N(Cc1ccc(-c2ccccc2-c2nnn[nH]2)cc1)[C@H](C(=O)O)C(C)C | 0.919 ± 0.09
17 | CNCC[C@H](Oc1cccc2ccccc12)c1cccs1 | 0.97 ± 0.021
18 | CC1NC(=O)CNC1=O (stereo not given) [cyclo(alanylglycyl)] | 1 ± 0.1
19 | COc1ccc(NS(=O)(=O)c2ccc(N)cc2)nn1 | 0.914 ± 0.14
20 | O=C(CCCCC(=O)Nc1c(I)cc(I)c(C(=O)O)c1I)Nc1c(I)cc(I)c(C(=O)O)c1I | 1.06 ± 0.021

Row | SMILES | TCF/Wnt firefly luciferase reporter signal
21 | COc1cc([S+](C)[O-])ccc1-c1nc2cccnc2[nH]1 (stereo not given) | 0.794 ± 0.057
22 | C/C=C/C1=CC(=O)[C@@H](O)[C@@H]1O [Terrein] | 1.1 ± 0.11
23 | O=C1OC(=O)[C@H]2[C@@H]1[C@@H]1CC[C@H]2O1 | 0.892 ± 0.02
24 | COC(=O)c1c(OC)cc2c(c1C)Oc1c(Cl)c(OC(C)=O)c(Cl)c(C)c1C(=O)O2 | 0.968 ± 0.02
25 | Cc1cc(O)cc(C)c1Cl | 1.01
26 | CC(=O)N1CCCC(N)C1=O (stereo not given) [N-Acetyl-3-amino-2-piperidinon] | 0.851 ± 0.044
27 | CCc1ccc(CCOc2ccc(CC3SC(=O)NC3=O)cc2)nc1 (stereo not given) | 1.07 ± 0.057
28 | O=C(C=Cc1ccc(O)cc1)c1ccccc1O | 1.07 ± 0.092
29 | CO/N=C(\C(=O)N[C@@H]1C(=O)N2C(C(=O)O)=C(CSc3nc(=O)c(O)nn3C)CS[C@H]12)c1csc(N)n1 | 0.96 ± 0.057
30 | O=c1cc(-c2ccc(O)c(O)c2)oc2cc(O[C@@H]3O[C@H](CO)[C@@H](O)[C@H](O)[C@H]3O)cc(O)c12 [Luteolin-7-O-glucoside (102)] | 1.03 ± 0.072
31 | CCCCc1oc2ccccc2c1C(=O)c1cc(I)c(OCCN(CC)CC)c(I)c1 | 1.04 ± 0.1
32 | COC(=O)N/N=C/c1c[n+]([O-])c2ccccc2[n+]1[O-] | 0.9245 ± 0.0092
33 | COc1ccc2c(c1)[C@@]1(C)CC[C@@H](O)C[C@@H]1CC2 [12-METHOXY-4,4-BISNOR-5alpha-8,11,13-PODOCARPATRIEN-3-OL] | 0.937 ± 0.021
34 | CN1CC(=O)N2[C@H](c3ccc4c(c3)OCO4)c3[nH]c4ccccc4c3C[C@@H]2C1=O | 0.941 ± 0.098
35 | N[C@@H](Cc1c[nH]c2ccccc12)C(=O)O | 1.1 ± 0.05
36 | CCOC(=O)[C@H](CCc1ccccc1)N[C@@H](C)C(=O)N1[C@H](C(=O)O)C[C@@H]2CCC[C@@H]21 | 1.06 ± 0.1
37 | CC(C)CC(NC(=O)OCC1c2ccccc2-c2ccccc21)C(=O)O (stereo in doubt) | 1.02 ± 0.029
38 | O=c1c(O)cc([C@H]2Oc3cc(O)cc(O)c3C[C@H]2O)cc2c([C@H]3Oc4cc(O)cc(O)c4C[C@H]3O)cc(O)c(O)c12 | 1.04 ± 0.1
39 | O=C(O)c1c2ccccc2cc2ccccc12 | 0.872 ± 0.073
40 | COc1ccc(-c2cc(=O)c3c(OC)c(OC)c(OC)c(OC)c3o2)cc1OC | 0.992 ± 0.011
